In PubChem BioAssay (Tox21):
Values without a mark were called inactive. Inconclusive results are not listed. Where a call stands in place of a potency, no number is given. Activity calls are given as the source filed them. Calls follow the shape of the dose curve; as a rule, active = well fitted curve in the direction sought with a large enough effect in the repeat runs; inconclusive = weak or mixed curves; inactive = no such curve, though single readings can be large; an effect the other way counts as inactive or inconclusive.

How the values were obtained:
[1] = Caspase-3/7 induction in CHO-K1 cells by small molecules, qHTS cell viability counter screen (AID 1346979); also: nearly all actives have a fitted effect of over 35% in size; also: potency is read from the fitted curve at half-maximal effect
Procedure, shortened: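 To flag cytotoxic compounds, treated CHO-K1 wild-type cells were given CellTiter-Fluor at 16hr and read fluorescently after 1hr at 37C; the caspase-3/7 luminescence was measured in these same wells.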

[2] = Caspase-3/7 induction in CHO-K1 cells by small molecules, qHTS assay (AID 1346980); also: nearly all actives have a fitted effect of over 15% in size
Procedure, shortened: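 Luminescent Caspase-Glo 3/7 read (30min, room temperature) quantified apoptosis induction. Cells were wild-type CHO-K1, treated with compound for 17hr at 37 C and 5% CO2.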

[3] = Caspase-3/7 induction in HepG2 cells by small molecules, qHTS cell viability counter screen (AID 1346981); also: series mostly up to about 92 µM; nearly all actives have a fitted effect of over 30% in size
Procedure, shortened: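 The parent HepG2 line is plated at 2,000 cells per well and rested 5 hr before compound pinning from DMSO stocks. Following a 16-hr treatment at 37 C, a fluorogenic live-cell substrate (CellTiter-Fluor) reports viability after 1 hr.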

[4] = biological target: Nuclear receptor subfamily 1 group I member 2 (Homo sapiens) (UniProt O75469); assay: Human pregnane X receptor (PXR) small molecule agonists, qHTS assay (AID 1346982); also: nearly all actives have a fitted effect of over 35% in size; also: potency is read from the fitted curve at half-maximal effect
Procedure, shortened: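 After plating in 5% charcoal-stripped FBS and a 5 hr rest, PXR-Luc HepG2 cells received compounds in DMSO. Following 24 hr at 37 C, ONE-Glo was added and light output read.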

[5] = biological target: Nuclear receptor subfamily 1 group I member 2 (Rattus norvegicus) (UniProt Q9R1A7); assay: Rat pregnane X receptor (rPXR) activation by small molecules, qHTS assay (AID 1346983); conditions: rPXR luciferase reporter cells, One-Glo luminescence, 24 h; max activation: hits give high values; also: nearly all actives have a fitted effect of over 20% in size
Procedure, shortened: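 Luminescent readout (One-Glo luciferase, 30 min room temperature) followed 24 hr compound treatment at 37 C of rPXR cells plated 2,000 per well and preincubated 5hr; qHTS format with compounds delivered in DMSO.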

[6] = biological target: Nuclear receptor subfamily 1 group I member 2 (Homo sapiens) (UniProt O75469); assay: CYP3A4 induction through human pregnane X receptor (PXR) by small molecules, qHTS assay (AID 1346984); also: nearly all actives have a fitted effect of over 40% in size; also: potency is read from the fitted curve at half-maximal effect
Procedure, shortened: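 Human PXR activation is tracked via CYP3A4 promoter-luciferase in DPX-2 (HepG2) cells. Compounds treat cells for 24hr at 37C, and luminescence is read after One-Glo.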

[7] = biological target: Nuclear receptor subfamily 1 group I member 2 (Homo sapiens) (UniProt O75469); assay: Human pregnane X receptor (PXR) activation by small molecules, qHTS assay (AID 1346985); also: nearly all actives have a fitted effect of over 40% in size; also: potency is read from the fitted curve at half-maximal effect
Procedure, shortened: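 DPX-2 cells (HepG2 co-transfected with a PXR response element and a CYP3A4-promoter luciferase construct) were seeded at 2,000 per well, rested 5 hr at 37C, then exposed to DMSO-dissolved compounds for 24 hr. Activation was read as luciferase luminescence.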

[8] = biological target: Cytochrome P450 2D6 (Homo sapiens) (UniProt P10635); assay: Cytochrome P450 Family 2 Subfamily D Member 6 (CYP2D6) small molecule antagonists: luciferase reporter qHTS assay (AID 1671196); also: nearly all actives have a fitted effect of over 50% in size; also: potency is read from the fitted curve at half-maximal effect
Procedure, shortened: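 Quantitative HTS of Tox21 chemicals against CYP2D6 using a luminescent proluciferin substrate. After NADPH addition, 1 h room-temperature reaction; luminescence recorded 20 min post detection reagent.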

[9] = biological target: Cytochrome P450 2C19 (Homo sapiens) (UniProt P33261); assay: Cytochrome P450 Family 2 Subfamily C Member 19 (CYP2C19) small molecule antagonists: luciferase reporter qHTS assay (AID 1671197); also: nearly all actives have a fitted effect of over 65% in size; also: potency is read from the fitted curve at half-maximal effect
Procedure, shortened: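 First, compounds are pinned into enzyme-substrate mix and held 10 min at room temperature. Second, NADPH regeneration solution is added and plates incubate 1 h at 37C. Third, detection reagent is added and luminescence read after 20 min.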

[10] = Caspase-3/7 induction in HepG2 cells by small molecules, qHTS assay (AID 1346978); also: nearly all actives have a fitted effect of over 15% in size
Procedure, shortened: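 Caspase-3/7 induction was measured by Caspase-Glo 3/7 luminescence (30 min, room temperature) after a 17 hr compound exposure of wild-type HepG2 cells seeded at 2,000 per well and pre-incubated 5 hr.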

[11] = biological target: Cytochrome P450 2C9 (Homo sapiens) (UniProt P11712); assay: Cytochrome P450 Family 2 Subfamily C Member 9 (CYP2C9) small molecule antagonists: luciferase reporter qHTS assay (AID 1671198); also: nearly all actives have a fitted effect of over 50% in size; also: potency is read from the fitted curve at half-maximal effect
Procedure, shortened: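 Enzyme-substrate mix preincubated with compound 10 min at room temperature; reaction started with NADPH regeneration solution, 1 h 37C. Luminescent luciferin product read after 20 min detection reagent.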

[12] = biological target: Cytochrome P450 1A2 (Homo sapiens) (UniProt P05177); assay: Cytochrome P450 Family 1 Subfamily A Member 2 (CYP1A2) small molecule antagonists: luciferase reporter qHTS assay (AID 1671199); also: nearly all actives have a fitted effect of over 50% in size; also: potency is read from the fitted curve at half-maximal effect
Procedure, shortened: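 Quantitative high-throughput format using the P450-Glo CYP1A2 system. Reaction initiated by NADPH regeneration solution, 1 h at room temperature, then stopped with detection reagent; luminescence measured 20 min later.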

[13] = biological target: Voltage-gated inwardly rectifying potassium channel KCNH2 (Homo sapiens) (UniProt Q12809); assay: Human Ether-a-go-go-Related Gene (hERG) channel small molecule antagonists: fluorescence cell-based qHTS assay (AID 1671200);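 also: hERG-expressing U2OS cells given a thallium stimulus after FluxOR II dye loading; series mostly up to about 77 µM; nearly all actives have a fitted effect of over 50% in size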
Procedure, shortened: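 Measured: Tl+ flux via fluorescence (480/540 nm) in hERG-expressing U2OS cells after 1 h dye loading at room temperature.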

[14] = biological target: Cytochrome P450 3A4 (Homo sapiens) (UniProt P08684); assay: Cytochrome P450 Family 3 Subfamily A Member 4 (CYP3A4) small molecule antagonists: luciferase reporter qHTS assay (AID 1671201); also: nearly all actives have a fitted effect of over 50% in size; also: potency is read from the fitted curve at half-maximal effect
Procedure, shortened: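 Setup: enzyme-substrate mix, compound pin transfer, 10 min RT. Reaction: NADPH regeneration solution, 1 h RT. Readout: detection reagent stops turnover, luminescence measured after 20 min, expressed in relative luminescence units.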

Nuclear receptor subfamily 1 group I member 2 (Homo sapiens), sequence (O75469 whole entry, looked up): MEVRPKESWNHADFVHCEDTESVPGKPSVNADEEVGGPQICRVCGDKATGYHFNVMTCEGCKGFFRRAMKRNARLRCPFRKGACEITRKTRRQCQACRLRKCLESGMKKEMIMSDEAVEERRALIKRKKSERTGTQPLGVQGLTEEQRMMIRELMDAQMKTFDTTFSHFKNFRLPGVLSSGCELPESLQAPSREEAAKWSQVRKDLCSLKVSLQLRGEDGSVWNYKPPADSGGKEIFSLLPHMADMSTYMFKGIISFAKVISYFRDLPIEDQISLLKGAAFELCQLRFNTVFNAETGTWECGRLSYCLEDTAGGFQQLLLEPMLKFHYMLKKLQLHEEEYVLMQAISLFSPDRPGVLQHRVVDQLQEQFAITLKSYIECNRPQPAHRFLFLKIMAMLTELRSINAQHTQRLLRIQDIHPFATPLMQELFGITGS
Nuclear receptor subfamily 1 group I member 2 (Rattus norvegicus), sequence (Q9R1A7 whole entry, looked up): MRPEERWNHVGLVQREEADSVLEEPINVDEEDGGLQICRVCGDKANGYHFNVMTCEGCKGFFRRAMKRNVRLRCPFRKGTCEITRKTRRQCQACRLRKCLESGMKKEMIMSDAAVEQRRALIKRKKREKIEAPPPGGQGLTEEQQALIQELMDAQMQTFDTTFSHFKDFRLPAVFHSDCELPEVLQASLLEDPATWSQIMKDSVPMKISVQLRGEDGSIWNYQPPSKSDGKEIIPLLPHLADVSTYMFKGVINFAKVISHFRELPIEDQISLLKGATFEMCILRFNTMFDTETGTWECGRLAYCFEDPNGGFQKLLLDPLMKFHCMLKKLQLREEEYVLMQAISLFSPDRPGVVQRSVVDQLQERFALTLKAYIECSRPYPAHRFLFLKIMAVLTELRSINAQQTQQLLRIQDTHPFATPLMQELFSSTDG
Cytochrome P450 3A4 (Homo sapiens), sequence (P08684 whole entry, looked up): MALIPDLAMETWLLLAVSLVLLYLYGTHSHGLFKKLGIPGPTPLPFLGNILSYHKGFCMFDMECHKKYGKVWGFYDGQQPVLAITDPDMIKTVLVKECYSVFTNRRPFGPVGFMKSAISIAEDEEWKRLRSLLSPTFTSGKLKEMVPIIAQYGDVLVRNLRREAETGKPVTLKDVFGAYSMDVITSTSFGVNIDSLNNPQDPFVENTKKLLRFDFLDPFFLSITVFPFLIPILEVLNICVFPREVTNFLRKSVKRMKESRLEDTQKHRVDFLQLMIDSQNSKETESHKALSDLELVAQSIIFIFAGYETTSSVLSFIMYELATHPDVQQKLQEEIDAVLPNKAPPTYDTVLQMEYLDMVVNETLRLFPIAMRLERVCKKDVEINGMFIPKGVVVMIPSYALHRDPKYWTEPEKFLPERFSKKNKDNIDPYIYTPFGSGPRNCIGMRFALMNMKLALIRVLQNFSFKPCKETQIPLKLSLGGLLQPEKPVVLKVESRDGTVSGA
Cytochrome P450 2D6 (Homo sapiens), sequence (P10635 whole entry, looked up): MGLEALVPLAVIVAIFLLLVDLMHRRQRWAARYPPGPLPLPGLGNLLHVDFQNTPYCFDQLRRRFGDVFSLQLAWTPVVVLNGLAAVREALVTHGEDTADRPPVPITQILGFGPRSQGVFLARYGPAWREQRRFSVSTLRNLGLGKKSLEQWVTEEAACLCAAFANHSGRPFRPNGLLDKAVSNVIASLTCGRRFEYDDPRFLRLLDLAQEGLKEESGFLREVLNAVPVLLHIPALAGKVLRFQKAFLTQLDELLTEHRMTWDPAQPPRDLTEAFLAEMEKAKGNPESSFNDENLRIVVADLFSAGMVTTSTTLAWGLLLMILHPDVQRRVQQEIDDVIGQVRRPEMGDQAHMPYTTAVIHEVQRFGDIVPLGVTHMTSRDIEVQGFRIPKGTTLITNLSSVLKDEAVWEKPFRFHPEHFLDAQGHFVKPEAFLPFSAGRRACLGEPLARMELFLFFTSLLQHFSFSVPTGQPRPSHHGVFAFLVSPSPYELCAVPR
Cytochrome P450 1A2 (Homo sapiens), sequence (P05177 whole entry, looked up): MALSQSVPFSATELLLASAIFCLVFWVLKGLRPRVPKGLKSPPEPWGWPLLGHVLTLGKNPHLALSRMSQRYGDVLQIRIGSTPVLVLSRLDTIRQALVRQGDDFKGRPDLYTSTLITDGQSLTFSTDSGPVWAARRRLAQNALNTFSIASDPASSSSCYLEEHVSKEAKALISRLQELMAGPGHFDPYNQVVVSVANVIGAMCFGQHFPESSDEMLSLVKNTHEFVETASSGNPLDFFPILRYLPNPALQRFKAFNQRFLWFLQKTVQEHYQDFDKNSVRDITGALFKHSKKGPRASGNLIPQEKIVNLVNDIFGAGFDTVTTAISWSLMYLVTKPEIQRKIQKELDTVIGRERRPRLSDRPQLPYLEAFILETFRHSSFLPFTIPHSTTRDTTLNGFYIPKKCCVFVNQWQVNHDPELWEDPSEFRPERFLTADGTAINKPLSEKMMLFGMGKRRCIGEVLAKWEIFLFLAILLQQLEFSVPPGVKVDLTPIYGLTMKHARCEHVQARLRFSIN
Cytochrome P450 2C9 (Homo sapiens), sequence (P11712 whole entry, looked up): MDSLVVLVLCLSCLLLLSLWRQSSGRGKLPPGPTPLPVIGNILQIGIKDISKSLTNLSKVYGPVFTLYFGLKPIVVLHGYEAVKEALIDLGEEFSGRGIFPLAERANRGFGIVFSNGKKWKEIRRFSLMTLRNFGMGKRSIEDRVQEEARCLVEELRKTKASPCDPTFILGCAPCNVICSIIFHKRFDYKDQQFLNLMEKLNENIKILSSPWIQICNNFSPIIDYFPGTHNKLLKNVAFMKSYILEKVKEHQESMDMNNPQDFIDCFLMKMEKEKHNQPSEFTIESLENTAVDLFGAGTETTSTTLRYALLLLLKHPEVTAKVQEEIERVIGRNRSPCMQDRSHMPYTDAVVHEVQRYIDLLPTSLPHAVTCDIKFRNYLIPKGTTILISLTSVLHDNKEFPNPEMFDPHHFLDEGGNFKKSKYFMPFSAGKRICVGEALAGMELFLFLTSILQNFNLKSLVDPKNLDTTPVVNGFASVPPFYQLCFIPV
Cytochrome P450 2C19 (Homo sapiens), sequence (P33261 whole entry, looked up): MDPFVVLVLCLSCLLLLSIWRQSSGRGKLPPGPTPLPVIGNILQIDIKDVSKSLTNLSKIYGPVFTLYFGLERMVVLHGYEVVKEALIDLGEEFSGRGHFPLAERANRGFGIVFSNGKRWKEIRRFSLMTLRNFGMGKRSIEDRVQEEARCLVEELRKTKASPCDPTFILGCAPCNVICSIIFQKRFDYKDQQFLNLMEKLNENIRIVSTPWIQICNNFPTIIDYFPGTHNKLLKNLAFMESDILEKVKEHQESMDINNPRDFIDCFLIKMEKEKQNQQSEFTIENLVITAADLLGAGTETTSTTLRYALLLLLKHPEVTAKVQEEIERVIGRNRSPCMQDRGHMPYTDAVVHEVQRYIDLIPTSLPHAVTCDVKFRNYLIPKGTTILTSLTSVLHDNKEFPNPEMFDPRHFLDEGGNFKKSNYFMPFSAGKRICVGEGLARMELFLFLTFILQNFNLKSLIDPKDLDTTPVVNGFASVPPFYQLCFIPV
Voltage-gated inwardly rectifying potassium channel KCNH2 (Homo sapiens), sequence (Q12809 whole entry, looked up): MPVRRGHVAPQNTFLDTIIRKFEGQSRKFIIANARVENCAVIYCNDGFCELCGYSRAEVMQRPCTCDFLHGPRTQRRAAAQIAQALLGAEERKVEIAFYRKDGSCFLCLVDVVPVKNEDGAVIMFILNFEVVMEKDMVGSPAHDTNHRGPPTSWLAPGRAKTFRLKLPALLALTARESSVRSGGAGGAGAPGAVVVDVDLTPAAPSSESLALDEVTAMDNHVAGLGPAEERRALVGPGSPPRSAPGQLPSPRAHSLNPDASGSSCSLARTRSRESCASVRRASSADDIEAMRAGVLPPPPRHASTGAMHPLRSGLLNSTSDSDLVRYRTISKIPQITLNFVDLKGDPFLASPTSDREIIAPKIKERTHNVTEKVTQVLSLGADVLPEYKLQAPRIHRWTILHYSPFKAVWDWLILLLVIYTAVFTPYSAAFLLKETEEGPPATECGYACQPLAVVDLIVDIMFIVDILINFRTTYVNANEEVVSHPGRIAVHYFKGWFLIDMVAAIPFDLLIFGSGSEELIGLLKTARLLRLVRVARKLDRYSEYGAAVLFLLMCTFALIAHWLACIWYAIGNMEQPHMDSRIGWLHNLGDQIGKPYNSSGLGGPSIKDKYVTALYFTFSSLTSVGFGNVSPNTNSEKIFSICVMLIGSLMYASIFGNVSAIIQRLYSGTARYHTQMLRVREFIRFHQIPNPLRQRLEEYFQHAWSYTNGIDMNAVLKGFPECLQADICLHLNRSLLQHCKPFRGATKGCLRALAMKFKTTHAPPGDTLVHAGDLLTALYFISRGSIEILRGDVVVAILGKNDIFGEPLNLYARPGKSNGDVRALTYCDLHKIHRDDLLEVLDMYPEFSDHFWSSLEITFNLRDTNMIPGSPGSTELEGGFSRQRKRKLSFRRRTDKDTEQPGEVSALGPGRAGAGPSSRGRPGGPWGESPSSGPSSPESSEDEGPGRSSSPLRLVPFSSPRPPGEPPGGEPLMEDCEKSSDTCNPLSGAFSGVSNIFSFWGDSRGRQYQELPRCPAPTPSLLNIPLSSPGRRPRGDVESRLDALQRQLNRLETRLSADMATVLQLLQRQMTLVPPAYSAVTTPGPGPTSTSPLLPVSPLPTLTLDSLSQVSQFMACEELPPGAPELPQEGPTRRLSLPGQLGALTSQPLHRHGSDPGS

SMILES | Potency [1] | outcome [2] | Potency [3] | Potency [4] | max activation [5] [%] | Potency [6] | Potency [7] | Potency [8] | Potency [9] | Potency [10] | Potency [11] | Potency [12] | Potency [13] | Potency [14]
Cc1c(-c2ccccc2)oc2c(C(=O)OCCN3CCCCC3)cccc2c1=O | inactive | inactive | inactive | inactive | -3.87 | inactive | inactive | 5.49 µM (active) | inactive |  |  |  |  | 
CC(C)NC[C@@H](O)COc1cccc2ccccc12 | inactive | inactive |  |  |  |  |  |  |  |  |  |  |  | 
C=C(C)C(=O)OCCOP(=O)(O)O |  | inactive | inactive | inactive |  |  |  | inactive |  | inactive | inactive | inactive | inactive | inactive
CC(C)CCCCCCc1ccc(OCCOCCO)cc1 | inactive | inactive |  | 97.2 µM (active) |  |  |  |  | inactive | inactive |  |  | inactive | inactive
CC(Oc1c(Cl)cccc1Cl)C1=NCCN1 (stereo not drawn) | inactive | inactive |  |  |  |  |  | 4.9 µM (active) |  | inactive |  | 12.9 µM (active) | inactive | 
CC(C)(C)c1cccc(O)c1 | inactive | inactive |  | inactive |  |  |  |  | inactive | inactive |  |  | inactive | inactive
Cc1ccc([N+](=O)[O-])c(N)c1 |  | inactive |  | 66.9 µM (active) |  |  |  | inactive | 38.9 µM (active) | inactive | inactive | 24.6 µM (active) | inactive | inactive
CCCCNCCCC | inactive | inactive |  | inactive |  |  |  |  |  | inactive | inactive | inactive | inactive | inactive
CCc1cc2cc(OC)c(OC)cc2c(Cc2ccccc2)n1 |  | inactive |  | 13.3 µM (active) |  |  |  |  | 17.4 µM (active) | inactive | 15.5 µM (active) | 6.45 µM (active) |  | 
ClC(Cl)Cl |  | inactive | inactive |  | 0.159 |  |  |  |  | inactive |  |  | inactive | 
OCCN(CCO)c1ccccc1 |  | inactive | inactive | inactive |  |  |  | inactive |  | inactive |  |  | inactive | inactive
CC(C)C1=CC2=CC[C@@H]3[C@](C)(CCC[C@@]3(C)C(=O)O)[C@H]2CC1 |  | inactive | inactive | 27.3 µM (active) | -2.9 | inactive | inactive |  | 35.6 µM (active) | inactive |  |  | inactive | 35.6 µM (active)
CN(CCCN1c2ccccc2CCc2ccccc21)CC(=O)c1ccc(Cl)cc1 |  | inactive | inactive | 18.8 µM (active) |  | 25.1 µM (active) | 22.4 µM (active) |  | 3.47 µM (active) | inactive | 15.5 µM (active) |  | inactive | 
Nc1ccc(Oc2ccc(N)c(N)c2)cc1 | 61.1 µM (active) | inactive |  | 19.3 µM (active) |  |  |  |  | 20 µM (active) | inactive |  | 35.6 µM (active) | inactive | 3.56 µM (active)
O=C1N(c2ccccc2)c2ccccc2C1(Cc1ccncc1)Cc1ccncc1 |  | inactive |  | inactive |  |  |  | 30.9 µM (active) | 2.45 µM (active) | inactive | 3.47 µM (active) | inactive | inactive | 
CCCCCCCCCCCCOCCOS(=O)(=O)O |  | inactive | inactive |  |  |  |  |  | 79.6 µM (active) | inactive |  |  | inactive | inactive
NC1=NCC2c3ccccc3Cc3ccccc3N12 (stereo not drawn) | inactive | inactive |  |  | 0.173 |  |  |  |  | inactive |  |  |  | 
NC(=O)NS(=O)(=O)c1ccc(Cl)cc1 |  | inactive |  | inactive |  |  |  | inactive | inactive | inactive | inactive | inactive | inactive | inactive
CCOc1ccc(OCC)c(Cl)c1 |  | inactive | inactive | inactive |  |  |  | inactive | inactive | inactive | inactive | 25.2 µM (active) | inactive | inactive
CS(=O)(=O)c1ccc([C@@H](O)[C@@H](CF)NC(=O)C(Cl)Cl)cc1 | inactive | inactive | inactive | inactive | -1.93 | inactive | inactive | inactive | 21.9 µM (active) |  |  |  | inactive | inactive
CC1=C(CC(=O)O)c2cc(F)ccc2/C1=C\c1ccc(S(C)(=O)=O)cc1 |  | inactive | inactive | inactive |  |  |  |  | inactive | inactive |  | 17.4 µM (active) | inactive | inactive
Cc1nc(-c2ccccn2)ncc1C(=O)Nn1cc(C)c2cc(F)ccc21 |  |  | inactive | 4.86 µM (active) |  |  |  | 44.8 µM (active) | 56.4 µM (active) | inactive | 1.59 µM (active) |  | inactive | 7.96 µM (active)
CC1=CC(=O)CC(C)(C)C1=O |  | inactive | inactive | 62.4 µM (active) |  |  |  |  | inactive | inactive | inactive | inactive | inactive | inactive
O=C1Nc2ccc([N+](=O)[O-])cc2C1=O |  | inactive |  | inactive |  |  |  | 7.09 µM (active) | 5.63 µM (active) | inactive | 35.5 µM (active) | 22.4 µM (active) | inactive | 
CCN1CC(CCN2CCOCC2)C(c2ccccc2)(c2ccccc2)C1=O (stereo not drawn) |  | inactive | inactive | inactive | 9.94 | inactive |  |  | inactive | inactive | inactive | inactive | inactive | 
